# In PubChem BioAssay AID686978 (National Center for Advancing Translational Sciences (NCATS), 2013):
# “And” between values parts separate entries of the source, which are not always exact repeats. Equal values may be shown once. The whole screen tested about 420,000 compounds, of which about 64,000 (15%) were called active. Roughly 27% stayed inconclusive and do not appear here. Calls come from the whole dose curve; as a rule, active = well fitted inhibition curve with a large enough effect; inconclusive = small, poorly fitted or top-dose-only effect; inactive = flat fitted curve, though single readings scatter. Only a sample is shown.
# Assay: qHTS for Inhibitors of human tyrosyl-DNA phosphodiesterase 1 (TDP1): qHTS in cells in absence of CPT; note: nearly all actives have a fitted effect of over 55% in size
# Settings: DT40 Tdp1-/- hTDP1 cells, no CPT, ATP luminescence, 48 h; activity change, negative = growth inhibition: at 46.2 µM (top of the series)
# Source text: Human tyrosyl-DNA phosphodiesterase 1 (TDP1) is a novel repair gene, and we propose to use it as a new target for anticancer drug development. TDP1 is not an essential protein, but under treatment with topoisomerase I poison (camptothecin: CPT), TDP1 works as a critical factor for cell survival. To directly identify novel TDP1 inhibitors active in a cellular environment, we have knocked-out the Tdp1 gene in chicken DT40 cells (Tdp1-/-) and generated a complemented counterpart cells that contains a stable transfection of the human TDP1 gene (Tdp1-/-;hTDP1 cells). For the primary screen, Tdp1-/-;hTDP1 cells will be exposed to small molecules in the presence or absence of CPT, and their growth kinetics will be evaluated after 48 hours by measuring ATP activity. […] The hit compounds will then be evaluated in the presence or absence of CPT using Tdp1-/- cells. […] In tertiary assays, biochemical gel-based assays will be used to assess whether the hit compounds specifically target TDP1.
# To this end, we have screened this cell line against the MLSMR in two primary screens. In one screen we add CPT and in the other we screen in the absence of CPT; this AID represents the screen where CPT was absent.
# NIH Chemical Genomics Center [NCGC]
# NIH Molecular Libraries Probe Centers Network [MLPCN]
# Assay Submitter (PI): Yves Pommier, NCI
# DT40-hTDP1 cells without 20 nM Camptothecin (add 20 microL of DMSO in 1 L of cell culture medium) were dispensed at 400 cells/5microL/well in tissue culture treated 1536-well white wall/solid bottom assay plates (Greiner Bio-One North America, NC, U.S.A.) using a Multidrop Combi 8 channel dispenser (Thermo Fisher, Waltham, MA, USA). 23 nL compounds and controls were transferred using the pin tool (Kalypsys, San Diego, CA, USA) to the assay plates. The assay plates were then incubated at 37 masculineC for a minimum 48 hr. Three microL of Cell Titer Glo solution was added to the plates and incubated at RT in dark for 30 min. Luminescence was read using ViewLux (Perkin Elmer) with 1 sec exposure slow speed, high gain and 2x binning.
# % is set by controls: 0 for no effect and ±100 for the full control effect; potency is the fitted concentration of half-maximal effect.
SMILES,"activity change, negative = growth inhibition",Potency
O=C(NNC(=O)c1ccc(-c2ccccc2)cc1)Nc1ccccc1,-14.5% (inactive),–
COCCNC(=S)Nc1cc(S(=O)(=O)N2CCOCC2)ccc1N1CCCCC1,–,16.4 µM (active)
COc1ccc(N=C(C)c2sc3ccccc3c2O)cc1,0.494% (inactive),–
C#CCOCCOCCOCCNc1nc(N2CCN(C(=O)[C@H](CCCN=C(N)N)n3cc(C(N)[C@@H](C)CC)nn3)CC2)nc(N2CCN(C(=O)[C@H](CO)n3cc([C@@H](N)C(C)C)nn3)CC2)n1 (some centres undefined),-2.88% (inactive),–
COc1cc(C(CC(=O)NCCC(C)C)N2Cc3ccccc3C2=O)cc(OC)c1OC (centres undefined),-26.2% (inactive),–
O=C(Cn1c2[n+](c3ccc(C(F)(F)F)cc31)CCCCC2)Nc1c(F)cccc1F,10.3% (inactive),–
OCCN1CCN(c2ncnc3c2ncn3[C@H]2CN(Cc3ccco3)C[C@@H](CO)O2)CC1,-10.1% (inactive),–
CCCCN(C(=O)c1nn(C)c(=O)c2ccccc12)c1c(N)n(CCC)c(=O)[nH]c1=O,13.9% (inactive),–
Cc1cccc(NC(=O)CN2C(=O)c3ccccc3C2=O)c1C,1.62% (inactive),–
Cc1ccccc1C(=O)N1CCC(C(=O)Oc2ccc(C#N)cc2)CC1,3.44% (inactive),–
Cn1cc(S(=O)(=O)NC(c2ccccc2)c2ccccc2)c(=O)n(C)c1=O,-10.4% (inactive),–
Cc1cc(C)nc(Nc2cc([N+](=O)[O-])ccc2C)n1,-12.5% (inactive),–
Clc1ccc(C(Cn2ccnc2)OCc2ccsc2Cl)c(Cl)c1 (centres undefined),–,16.8 µM (active)
CCc1nn(CCCN2CCN(c3cccc(Cl)c3)CC2)c(=O)n1CCOc1ccccc1,–,15 µM (active) and 5.31 µM (active)
Cc1ccc(C(=O)c2c(NC(=O)c3ccccc3)sc(C)c2C)cc1,–,23.1 µM (active)
O=C(NCc1ccc(Cl)c(Cl)c1)c1cccnc1,-24.1% (inactive),–
COc1ccccc1CSc1nc2ccccc2[nH]1,-18.3% (inactive),–
O=S(=O)(c1ccc(Cl)s1)N1CCC2(CC1)OCCO2,-12.2% (inactive),–
C=CCC(NCc1ccco1)c1ccc(OC)cc1 (centres undefined),-9.38% (inactive),–
COc1cccc(N2CCN(C3CC(=O)N(c4ccc(Cl)cc4)C3=O)CC2)c1 (centres undefined),-9.93% (inactive),–
CC1CN(C(=S)Nc2ccc(Br)cc2Cl)CC(C)O1 (centres undefined),-8.66% (inactive),–
Cc1cc(S(=O)(=O)N2CCOCC2)ccc1OCC(=O)Nc1cccc(C(F)(F)F)c1,-9.35% (inactive),–
CCOc1ccc(NC(=O)[C@H](C)NC(=O)C2CC(=O)N(c3ccc(OC)cc3)C2)cc1 (some centres undefined),33.1% (inactive),–
COc1ccc(OC)c(C2C3=C(N=c4s/c(=C\c5cccc(O)c5)c(=O)n42)c2ccccc2CC3)c1 (centres undefined),–,25.9 µM (active)
CC(=O)N1CCN(C(=O)c2cccc(S(=O)(=O)Nc3ccc(C)cc3)c2)CC1,-4.18% (inactive),–
O=C(CN1C(=O)CSC1=O)N1CCCC(Nc2ccc(F)cc2)C1 (centres undefined),-4.21% (inactive),–
O=C(NCCOc1ccccc1Cl)C(=O)Nc1ccccc1,–,18.4 µM (active)
COc1ccc(C2COC(=O)C2=N)c(NC(=O)c2ccccc2)c1 (centres undefined),-28.1% (inactive),–
CCN(CC(=O)NC1CCS(=O)(=O)C1)S(=O)(=O)c1ccccc1 (centres undefined),5.32% (inactive),–
